Source: PubChem BioAssay (NCI)
Compounds without any hit were thinned out: in the full panel of roughly 79,000, 15% have a hit. Calls of active or inactive are those of the source. No stated cut-off is given here; in the data, active means growth inhibition above about 70%; inactive means the rest.

Legend:
[1] = NCI Yeast Anticancer Drug Screen. Data for the rad50 strain (AID 155);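 further: 0% = growth of vehicle-only cultures of the same strain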; settings: S. cerevisiae rad50 strain growth inhibition; at 50.0 µM; hits give high values
In short: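 Cells are treated with compound, grown, and their growth is then scored against vehicle-only cultures of the same repair-deficient yeast strain.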

[2] = NCI Yeast Anticancer Drug Screen. Data for the mec2-1 strain (AID 157); settings: S. cerevisiae mec2-1 strain, at 50.0 µM, hits give high values
In short: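 Mutant yeast (mec2-1) grown with compound; growth inhibition relative to vehicle control reported.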

[3] = NCI Yeast Anticancer Drug Screen. Data for the sgs1 mgt1 strain (AID 161);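 further: 0% = growth of cultures given vehicle only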; settings: S. cerevisiae sgs1 mgt1 strain, at 50.0 µM, hits give high values
In short: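 Yeast cells carrying a defined DNA-repair defect were exposed to test compounds. Growth inhibition was measured relative to vehicle-treated controls.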

[4] = NCI Yeast Anticancer Drug Screen. Data for the cln2 rad14 strain (AID 165);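 further: 0% = growth equal to vehicle treated cultures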; settings: S. cerevisiae cln2 rad14 strain, at 50.0 µM, hits give high values
In short: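 Readout is yeast growth inhibition versus vehicle-treated controls, using a strain with cln2 and rad14 alterations exposed to compound.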

[5] = NCI Yeast Anticancer Drug Screen. Data for the bub3 strain (AID 167); settings: S. cerevisiae bub3 mutant strain, at 50.0 µM, hits give high values
In short: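 Part of a panel of yeast mutants defective in DNA damage repair or cell cycle regulation. Each strain is grown with compound, and inhibition is calculated relative to solvent-treated cultures.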

[6] = NCI Yeast Anticancer Drug Screen. Data for the mlh1 rad18 strain (AID 175); settings: S. cerevisiae mlh1 rad18 strain growth inhibition; at 50.0 µM; hits give high values
In short: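 Genetically defined yeast (DNA repair-deficient) exposed to compounds; growth inhibition determined relative to vehicle.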

Measured: growth inhibition

CC(C)=C1C(=O)C[C@@]2(C)C[C@H]3OC3(C)CC/C=C(/C)CCC12 (stereo partly drawn)
inactive: [1] 14.9% | [2] 11.7% | [3] 19.8% | [4] 12.9% | [5] 30.2% | [6] -62.5%

Oc1c(Cl)cc(N=Cc2ccc(N(CCCCl)CCCCl)cc2Cl)cc1Cl
active: [1] 84.6% | [3] 93.7% | [4] 75.2% | [6] 84%
inactive: [2] 41% | [5] 54.7%

CCOC/N=C(/N)NC#N
inactive: [1] 25.6% | [2] 2.35% | [3] 10.8% | [4] 13.1% | [5] -3.4% | [6] 33.1%

O=C(Nc1ccn(C2CCC(CO)O2)c(=O)n1)c1ccccc1 (stereo not drawn)
inactive: [1] 35.8% | [2] -3.05% | [3] -16.7% | [4] -23.8% | [5] 4.25% | [6] -7.55%

OC(CC(O)(C(F)(F)F)C(F)(F)F)c1cccs1 (stereo not drawn)
inactive: [1] -1.95% | [2] 13.6% | [3] 4.6% | [4] 51.5% | [5] -5.45% | [6] 12.9%

O=C(O)c1c[nH]c2cc(OCc3ccc(Br)cc3)ccc2c1=O
inactive: [1] 13.8% | [2] 0.65% | [3] -1.85% | [4] 6.9% | [5] 2.5% | [6] 9.45%

Cc1ccc(-c2n[nH]c(=O)n2N2C(=O)C=CC2=O)cc1
inactive: [1] -9.05% | [2] -20.6% | [3] -26.3% | [4] -1.2% | [5] -15.4% | [6] -59.9%

BrCCCCOc1ccccc1
inactive: [1] 3.5% | [2] 2.65% | [3] -11.3% | [4] -4.25% | [5] -2.7% | [6] 2.7%

Oc1ccccc1C=Nc1ccc(N2CCOCC2)cc1
inactive: [1] 2.65% | [2] -3.7% | [3] 10.1% | [4] -4.2% | [5] 2.05% | [6] -2.35%

COc1ccc2ccccc2c1C1=NC(C)(C)CO1
inactive: [1] -6.65% | [2] -18.6% | [3] 2.6% | [4] 18.5% | [5] -3.8% | [6] -16.6%

O=C1c2cc(Br)ccc2-c2ccc(Br)c3cccc1c23
inactive: [1] -10.6% | [2] -20.8% | [3] -6.1% | [4] 10.3% | [5] -1.05% | [6] -20.3%

O=C1NC(CN2CCC(O)CC2)C(=O)NC1CN1CCC(O)CC1 (stereo not drawn)
inactive: [1] 0.6% | [2] 7.7% | [3] -10.2% | [4] 2.4% | [5] -1.05% | [6] -0.35%

CN(C)CCCc1c2ccccc2nc2ccc(Cl)cc12
inactive: [1] 12.5% | [2] 4.5% | [3] -10% | [4] -2.65% | [5] 2.65% | [6] 26.5%

CCC(CC)COC(=O)c1ccccc1C(=O)OCC(CC)CC
inactive: [1] -18.9% | [2] -33.3% | [3] -0.35% | [4] 3.6% | [5] -2.75% | [6] -16%

Nc1ccccc1C(=O)Nc1ccccn1
inactive: [1] 4.05% | [2] -1.1% | [3] 0.5% | [4] 5.35% | [5] 0.45% | [6] -6.25%

CCc1c(C)nc2[nH]ncn2c1=O
inactive: [1] 10.8% | [2] -2.1% | [3] 11.1% | [4] -2.25% | [5] 7.25% | [6] 6.7%

OCCN(CCO)c1ccc(O)cc1
inactive: [1] -6.85% | [2] 2.3% | [3] -17.1% | [4] 13.6% | [5] -3.6% | [6] -11.7%

CC(=O)c1ccc2ccccc2c1
inactive: [1] 24.4% | [2] 7.8% | [3] 4.3% | [4] 2.75% | [5] -0.1% | [6] 16.2%

C=C1C(=O)OC2CCC3OC(C)(C)OC3C12 (stereo not drawn)
inactive: [1] 6.2% | [2] 17.5% | [3] 15.4% | [4] -16.9% | [5] 31.9% | [6] 10.6%

CC(=Nc1ccc(C)cc1)NNc1nc2ccccc2s1
inactive: [1] 15.1% | [2] -7.3% | [3] 13.2% | [4] -37.2% | [5] 17.3% | [6] 25%

C/C=C\C(=O)OC1CCC(C2CCCCC2)CC1 (stereo not drawn)
inactive: [1] 25.3% | [2] 9.3% | [3] 14.8% | [4] 1.25% | [5] 56.6% | [6] -2.15%

CC(C)([NH-])C[NH-].[Cl][Pt+2][Cl]
inactive: [1] -17.1% | [2] -18.8% | [3] -24.5% | [4] -23.4% | [5] -3.8% | [6] 5.1%

CC(C)(C)c1ccc(OCCCCl)c(CCl)c1
inactive: [1] 23.4% | [2] 2.75% | [3] 10.1% | [4] 7.65% | [5] 52% | [6] 12.6%

N#CC(/C(=N/NC(=O)C(=O)NN)C(=O)NC12CC3CC(CC(C3)C1)C2)c1ccccc1 (stereo not drawn)
inactive: [1] 16.1% | [2] 10.8% | [3] 1% | [4] 1.4% | [5] 30.6% | [6] -2.05%

Cc1ccc2ccccc2c1CP(=O)(O)O
inactive: [1] -18.9% | [2] -11.1% | [3] -10.4% | [4] -10.6% | [5] 15.2% | [6] -31.4%

CC(C)(C)c1ccc(-c2nc3ccc(Cl)cc3c(=O)o2)cc1
inactive: [1] -26.6% | [2] -24.5% | [3] -7.85% | [4] -48.3% | [5] -17.6% | [6] 0.45%

O=C1OC(c2ccccc2)=N/C1=C\c1ccco1
inactive: [1] -2.95% | [2] -19.3% | [3] -24.4% | [4] 19.6% | [5] -22.2% | [6] 23.6%

CCCC(P(c1ccccc1)c1ccccc1)P(=O)(c1ccccc1)c1ccccc1 (stereo not drawn)
inactive: [1] 62.7% | [2] 39.2% | [3] 39.1% | [4] 24.9% | [5] 59.4% | [6] 29.1%

CCN(CCO)CCCC(C)Nc1ccnc2cc(Cl)ccc12 (stereo not drawn)
inactive: [1] -43.2% | [2] -66.5% | [3] -33.4% | [4] -132% | [5] -45.9% | [6] -63.4%

CCOC(=O)CCCCCCCCCC[N+](CC)(CC)CC(=O)c1ccc(NC(C)=O)cc1
inactive: [1] -1.05% | [2] -2.35% | [3] 3.5% | [4] 12.3% | [5] 16.8% | [6] -0.1%

Clc1cccc(N2CCN(CCN3CCc4c([nH]c5ccccc45)C3c3cccnc3)CC2)c1 (stereo not drawn)
inactive: [1] 2.2% | [2] -21.7% | [3] -7.85% | [4] 9.45% | [5] -9.75% | [6] -12%

O=C(/C=C/c1ccc(O)cc1)c1cc(O)cc(O)c1
inactive: [1] 16.9% | [2] 5.05% | [3] 2% | [4] -8.95% | [5] -4.1% | [6] 13.8%

CCCCCC(O)c1ccc2c(c1)OCO2 (stereo not drawn)
inactive: [1] 13.8% | [2] 12.9% | [3] 10.4% | [4] 2.2% | [5] -8.85% | [6] 0%

C=CCOc1cc(NC(=S)c2ccoc2C)ccc1OC
inactive: [1] -17.4% | [2] -3.15% | [3] -10% | [4] -2.7% | [5] -3.35% | [6] -52.9%

O=C1CC(C(=O)O)C(C(Cl)(Cl)Cl)O1 (stereo not drawn)
inactive: [1] -18.9% | [2] -26.4% | [3] 1.8% | [4] -22.7% | [5] -6.7% | [6] -1.2%

CCCCCNc1ccnc(=O)[nH]1
inactive: [1] 11.8% | [2] 6.8% | [3] 2% | [4] -39.5% | [5] -12.9% | [6] -12.7%

N#CC(/C(=N\NC(=O)c1ccncc1)C(=O)Nc1ccc([N+](=O)[O-])cc1[N+](=O)[O-])c1nc(-c2ccc(Br)cc2)cs1 (stereo not drawn)
inactive: [1] 0.25% | [2] -3.75% | [3] -15.1% | [4] 7.6% | [5] 12.9% | [6] -7.85%

N=C1C=C/[N+](=C\C=CCO)C([O-])=N1
inactive: [1] -18.2% | [2] -20.6% | [3] -35.3% | [4] -2.55% | [5] -43.4% | [6] -3.2%
